According to PubChem BioAssay (NCATS):
Results filed as inconclusive are left out. Activity calls are given as the source filed them. Unless noted, calls follow the shape of the dose curve; as a rule, active = well fitted curve in the direction sought with a large enough effect; inconclusive = small, poorly fitted or top-dose-only effect, or another doubt; inactive = no such curve, though single readings can be large; an effect the other way counts as inactive or inconclusive.

How the values were obtained:
[1] = target: Mitogen-activated protein kinase 10 (Mus musculus) (UniProt Q61831); test: JNK3 AlphaScreen Assay (AID 530; active = well fitted curve in either direction with a large enough effect, not every such curve was filed as active;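 also: kinase came from lysate of stimulated human HepG2 cells; signal reports phosphorylation of biotinylated GST-cJun 1-79 at Ser73 with 10 µM ATP; series mostly up to about 57 µM; % is scaled to controls: 0 for no effect and ±100 for the full control effect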)
Summary of the method: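 Activity was read by AlphaScreen after JNK3-containing HepG2 lysate (cytokine pre-activated) phosphorylated biotinylated GST-cJun with 10 uM ATP at room temperature. Phospho-Ser73 cJun antibody with Protein-A acceptor beads provided detection.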

[2] = Viability counterscreen for antagonist of constitutive androstane receptor (CAR) against the NCATS DSHEA and TCM libraries (AID 1794837);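 also: compound exposure lasted 24 h before viability reading; 0% is about no effect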
Summary of the method: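 Cell viability, CellTiter-Fluor, Ex/Em 405/540 nm, 1 h at 37C. HepG2-CYP2B6-hCAR, 2,500 cells/well; cpds + CITCO 48 uM final (antagonist mode), 24 h, 37C/5% CO2.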

[3] = Viability counterscreen for agonist of constitutive androstane receptor (CAR) against the NCATS DSHEA and TCM libraries (AID 1794838); also: 0% is about no effect
Summary of the method: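 Viability by CellTiter-Fluor fluorescence, 405/540 nm, after 1 h at 37C. HepG2-CYP2B6-hCAR cells were exposed 24 h to test substances in presence of 0.75 uM PK11195 (final).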

[4] = target: Nuclear receptor subfamily 1 group I member 3 (Homo sapiens) (UniProt Q14994); test: Primary qHTS for agonist of constitutive androstane receptor (CAR) against the NCATS DSHEA and TCM libraries (AID 1794839); also: potency is read from the fitted curve at half-maximal effect;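 as to activation: HepG2 cells expressing human CAR with a CYP2B6 reporter plus PK11195 antagonist; 0% is about no effect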
Summary of the method: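 Luminescence from ONE-Glo luciferase was the agonist read-out in HepG2-CYP2B6-hCAR cells exposed 24 h to test substances. Wells also held the CAR antagonist PK11195 at 0.75 µM final. Viability was by CellTiter-Fluor fluorescence.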

[5] = HepG2 viability counterscreen (readout 2: ATP content) against the NCATS DSHEA and TCM libraries (AID 1794840); also: 0% is about no effect
Summary of the method: (§1)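 1,000 HepG2 cells/well, 4 h attach; compounds ~24 h, 37C/5% CO2. Readout 1: GF-AFC 25 uM final, 30 min, fluorescence 380/510 nm. Readout 2: CellTiter-Glo, 30 min RT, luminescence.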

[6] = HepG2 viability counterscreen (readout 1: protease activity) against the NCATS DSHEA and TCM libraries (AID 1794841);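 also: cells exposed to compounds for about 24 h before the protease read; 0% is about no effect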
Summary of the method: as §1

[7] = target: Cytochrome P450 2D6 (Homo sapiens) (UniProt P10635); test: qHTS for inhibitors of CYP2D6 against the NCATS DSHEA and TCM libraries (AID 1919972); also: % is scaled to controls: 0 for no effect and ±100 for the full control effect
Summary of the method: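 CYP2D6 enzyme with pro-luciferin substrate in manufacturer buffer (typically 100 mM KPO4), preincubated 15 min RT with substances (most at 19.5 nM upward); NADPH regeneration system (1x) started 30–45 min RT reaction; P450-Glo luminescence read after 30 min; quinidine as intraplate control.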

[8] = KB-3-1 P-gp reporter qHTS against the NCATS DSHEA and TCM libraries (AID 1919975); also: 0% is about no effect
Summary of the method: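 CellTiter-Glo luminescence viability readout; KB-3-1 parental cells, 500/well, attached ~4 h, then compound for ~72 h, 37C, 5% CO2. Bortezomib intraplate control.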

[9] = qHTS Counterscreen for compound interference against the NCATS DSHEA and TCM libraries (AID 1919978); details: firefly luciferase detection reagent interference, luminescence;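 also: compounds preincubated with 1 µM D-luciferin or buffer before detection reagent; % of control where 0% means no effect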
Summary of the method: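 Luminescence counterscreen for detection-kit interference: compounds at 19.5 nM–39.8 uM final, 15 min RT with 1 uM D-luciferin or buffer only; detection reagent added, 30 min RT, then read.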

[10] = Dual reporter qHTS for agonist of Pregnane X Receptor (hPXR) against the NCATS DSHEA and TCM libraries: Fluorescence readout (AID 1920058); also: 0% is about no effect
Summary of the method: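 Cells were plated at 2000 per well and allowed to attach for 5 h. Test substances were pinned in and incubated roughly 24 h. CellTiter-Fluor was then added and fluorescence measured after 1 h.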

[11] = target: Nuclear receptor subfamily 1 group I member 2 (Homo sapiens) (UniProt O75469); test: Dual reporter qHTS for agonist of Pregnane X Receptor (hPXR) against the NCATS DSHEA and TCM libraries: Luminescence readout (AID 1920059); also: 0% is about no effect
Summary of the method: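 hPXR-Luc HepG2 cells, 2000/well in 5% charcoal-stripped FBS medium, attached 5 h, then exposed 24 h at 37C to compounds. Viability by CellTiter-Fluor, then luciferase luminescence with ONE-Glo.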

[12] = target: Nuclear receptor subfamily 1 group I member 2 (Homo sapiens) (UniProt O75469); test: Dual reporter qHTS for antagonist of Pregnane X Receptor (hPXR) against the NCATS DSHEA and TCM libraries: Luminescence Readout (AID 1920060);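 also: HepG2 cells carrying hPXR luciferase reporter stimulated with rifampicin at 2 µM; 0% is about no effect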
Summary of the method: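 Antagonist mode: rifampicin 2 uM final co-added with compounds to hPXR-LucHepG2 cells for 24 h at 37C. Viability by CellTiter-Fluor, Ex/Em 405/540 nm, 1 h; reporter by ONE-Glo luminescence.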

Chain of Nuclear receptor subfamily 1 group I member 3 (Homo sapiens) (Q14994 whole entry, looked up): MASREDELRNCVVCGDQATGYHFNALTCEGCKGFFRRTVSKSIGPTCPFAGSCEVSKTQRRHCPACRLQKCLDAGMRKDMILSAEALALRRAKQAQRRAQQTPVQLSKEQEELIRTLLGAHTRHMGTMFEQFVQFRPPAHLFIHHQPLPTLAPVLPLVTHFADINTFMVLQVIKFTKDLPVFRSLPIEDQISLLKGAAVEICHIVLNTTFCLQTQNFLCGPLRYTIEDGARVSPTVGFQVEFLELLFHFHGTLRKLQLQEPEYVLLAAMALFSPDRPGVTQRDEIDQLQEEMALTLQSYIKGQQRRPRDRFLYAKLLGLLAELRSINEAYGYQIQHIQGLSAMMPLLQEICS
Chain of Cytochrome P450 2D6 (Homo sapiens) (P10635 whole entry, looked up): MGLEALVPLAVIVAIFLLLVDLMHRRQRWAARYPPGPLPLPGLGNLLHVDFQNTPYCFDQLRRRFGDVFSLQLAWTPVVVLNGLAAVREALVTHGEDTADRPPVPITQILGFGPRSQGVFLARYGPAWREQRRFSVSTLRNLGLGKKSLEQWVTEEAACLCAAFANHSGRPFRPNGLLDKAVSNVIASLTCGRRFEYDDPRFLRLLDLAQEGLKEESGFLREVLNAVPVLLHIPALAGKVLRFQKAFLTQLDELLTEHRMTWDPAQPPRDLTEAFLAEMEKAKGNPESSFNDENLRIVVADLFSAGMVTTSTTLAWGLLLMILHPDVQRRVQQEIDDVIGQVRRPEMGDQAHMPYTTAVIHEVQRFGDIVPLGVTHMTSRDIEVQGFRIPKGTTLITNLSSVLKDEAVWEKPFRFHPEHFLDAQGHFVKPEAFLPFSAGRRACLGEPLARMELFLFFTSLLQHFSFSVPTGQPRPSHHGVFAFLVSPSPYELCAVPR
Chain of Nuclear receptor subfamily 1 group I member 2 (Homo sapiens) (O75469 whole entry, looked up): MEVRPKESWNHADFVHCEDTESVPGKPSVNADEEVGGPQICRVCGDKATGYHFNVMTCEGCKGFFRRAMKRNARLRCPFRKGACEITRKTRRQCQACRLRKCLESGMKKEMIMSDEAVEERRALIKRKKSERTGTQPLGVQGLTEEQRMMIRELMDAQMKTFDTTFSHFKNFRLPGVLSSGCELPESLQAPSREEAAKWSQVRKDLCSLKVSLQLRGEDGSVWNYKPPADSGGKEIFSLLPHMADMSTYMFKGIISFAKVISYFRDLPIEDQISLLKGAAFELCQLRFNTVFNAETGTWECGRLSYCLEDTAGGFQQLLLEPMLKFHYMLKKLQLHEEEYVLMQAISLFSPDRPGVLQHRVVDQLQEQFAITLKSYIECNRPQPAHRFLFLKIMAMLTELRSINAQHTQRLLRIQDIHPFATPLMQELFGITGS

C=CC(=C)CCC=C(C)C
inactive: Potency [1] | outcome [2] | outcome [3] | Potency [4] | outcome [5] | outcome [6] | Potency [7] | outcome [8] | max response [9] 1.58% | outcome [10] | Potency [11] | outcome [12]

C=C1C[C@@]23CC[C@H]4[C@](C)(CCC[C@]4(C)C(=O)O[C@@H]4O[C@H](CO)[C@@H](O)[C@H](O)[C@H]4O)[C@@H]2CC[C@]1(O[C@H]1O[C@@H](CO)[C@H](O)[C@@H](O)[C@@H]1O)C3
inactive: outcome [2] | outcome [3] | Potency [4] | outcome [5] | outcome [6] | Potency [7] | outcome [8] | max response [9] 3.88% | outcome [10] | Potency [11] | outcome [12]

CC1=CCC(O)(C(C)C)CC1 (configuration not stated)
inactive: outcome [2] | outcome [3] | Potency [4] | outcome [5] | outcome [6] | Potency [7] | outcome [8] | max response [9] 1.58% | outcome [10] | Potency [11] | outcome [12]

CC1(C)CC[C@]2(C(=O)O)CC[C@]3(C)C(=CCC4[C@@]5(C)CC[C@H](O)[C@@](C)(CO)C5CC[C@]43C)[C@H]2C1 (some centres not stated)
inactive: outcome [2] | outcome [3] | Potency [4] | outcome [5] | outcome [6] | Potency [7] | outcome [8] | max response [9] -0.0807% | outcome [10] | Potency [11] | outcome [12]

CCCCCCCCC[C@@H](O)CC(=O)CCc1ccc(O)c(OC)c1
active: Potency [4] 12.6 µM
inactive: outcome [2] | outcome [3] | outcome [5] | outcome [6] | Potency [7] | outcome [8] | max response [9] 2.63% | outcome [10] | outcome [12]

CC(=O)OC/C=C/c1ccccc1
inactive: outcome [2] | outcome [3] | Potency [4] | outcome [5] | outcome [6] | Potency [7] | outcome [8] | max response [9] 3.54% | outcome [10] | Potency [11] | outcome [12]

C[C@@H]1CC[C@]2(C)CC[C@]3(C)C(=CC(=O)C4[C@@]5(C)CC[C@@H](O)[C@](C)(C(=O)O)C5CC[C@]43C)C2[C@H]1C (some centres not stated)
inactive: outcome [2] | outcome [3] | Potency [4] | outcome [5] | outcome [6] | Potency [7] | outcome [8] | max response [9] 2.52% | outcome [10] | Potency [11] | outcome [12]

COc1cc(/C=C/c2ccccc2)oc(=O)c1
active: Potency [4] 12.6 µM
inactive: Potency [1] | outcome [2] | outcome [3] | outcome [5] | outcome [6] | Potency [7] | outcome [8] | max response [9] 2.93% | outcome [10] | outcome [12]

O=C(O)c1ccccc1
inactive: Potency [1] | outcome [2] | outcome [3] | Potency [4] | outcome [5] | outcome [6] | Potency [7] | outcome [8] | max response [9] -0.483% | outcome [10] | Potency [11] | outcome [12]

O=C(OC[C@H]1O[C@@H](OC(=O)c2cc(O)c(O)c(O)c2)[C@H](OC(=O)c2cc(O)c(O)c(O)c2)[C@@H](OC(=O)c2cc(O)c(O)c(O)c2)[C@@H]1O)c1cc(O)c(O)c(O)c1
inactive: outcome [2] | outcome [3] | Potency [4] | outcome [5] | outcome [6] | outcome [8] | max response [9] -2.07% | outcome [10] | Potency [11]

CC(C)=CCCC(C)(OC1OC(COC2OC(CO)C(O)C2O)C(O)C(O)C1O)C1CCC2(C)C1C(O)CC1C3(C)CCC(OC4OC(CO)C(O)C(O)C4OC4OC(CO)C(O)C(O)C4O)C(C)(C)C3CCC12C (configuration not stated)
inactive: outcome [2] | outcome [3] | Potency [4] | outcome [5] | outcome [6] | Potency [7] | outcome [8] | max response [9] 2.08% | outcome [10] | Potency [11] | outcome [12]

CCCCCCCCCCCCCCCCCCCCCCCCCCCCCCO
inactive: viability change, negative = cytotoxic [2] -4.15% [at 5 µM] | activity change, negative = cytotoxicity [3] 8.74% [at 5 µM] | activation [4] -23.2% [at 5 µM] | activity change, negative = cytotoxic [5] -1.11% [at 3.42 µM] | activity change, negative = inhibition [6] 5.84% [at 3.42 µM] | activity change, negative = inhibition [7] -0.757% [at 4.27 µM] | activity change, negative = inhibition [8] -11% [at 3.26 µM] | max response [9] -2.33% | activation [10] 1.05% [at 5 µM] | activation [11] -7.37% [at 5 µM] | activity change, negative = inhibition [12] -14.7% [at 5 µM]

CCCCCCCC/C=C\CCCCCCCCCCCCCC(=O)O
inactive: outcome [2] | outcome [3] | Potency [4] | outcome [5] | outcome [6] | Potency [7] | outcome [8] | max response [9] -2.19% | outcome [10] | Potency [11] | outcome [12]

CC1=CC[C@H](C(C)C)C=C1
inactive: outcome [2] | outcome [3] | Potency [4] | outcome [5] | outcome [6] | Potency [7] | outcome [8] | max response [9] 0.517% | outcome [10] | outcome [12]
